MEKK3 PB1 HTS = modulators of MEKK3-MEK5 PB1 binding, primary screen, biochemical, wildtype MEKK3, multiplex bead flow cytometry, Alexa488-MEK5 | Mitogen-activated protein kinase kinase kinase 3 (Homo sapiens), Q99759 | bead-based flow cytometry, Alexa488-MEK5 binding to MEKK3; actives lie on both sides; 0 = blocked by unlabeled MEK5, 100 = vehicle | AID 1529, 2009 | 1.4% of 290,000 active | binding response (% of control), % at 10 µM;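 active means binding response more than 3 SD above or below the average of its plate-row segment, actives on both sides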;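 further: Alexa488 bead fluorescence after subtracting the streptavidin-only scavenger bead signal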
PREPL inh = PREPL enzyme inhibitors, primary screen, biochemical, fluorescence polarization. Prolyl endopeptidase-like (Homo sapiens), Q4J6C6. recombinant PREPL, fluorescence polarization activity-based probe. inhibition, % at 5.96 µM. 0.68% of 320,000 active; in the data active means inhibition above about 43%;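 further: 0% = enzyme with DMSO and 100% = wells lacking enzyme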
ATG4B inh = ATG4B protease inhibitors, primary screen, biochemical, fluorescence, uHTS | 0.51% of 340,000 active | inhibition, % at 8.33 µM | Cysteine protease ATG4B (Homo sapiens), Q9Y4P1 | AID 504462, 2011 | ATG4B cleavage of LC3-PLA2, NBD-HPC fluorescence, 1 h; in the data active means inhibition above about 40%
Target sequence (Q9Y4P1 whole entry, looked up): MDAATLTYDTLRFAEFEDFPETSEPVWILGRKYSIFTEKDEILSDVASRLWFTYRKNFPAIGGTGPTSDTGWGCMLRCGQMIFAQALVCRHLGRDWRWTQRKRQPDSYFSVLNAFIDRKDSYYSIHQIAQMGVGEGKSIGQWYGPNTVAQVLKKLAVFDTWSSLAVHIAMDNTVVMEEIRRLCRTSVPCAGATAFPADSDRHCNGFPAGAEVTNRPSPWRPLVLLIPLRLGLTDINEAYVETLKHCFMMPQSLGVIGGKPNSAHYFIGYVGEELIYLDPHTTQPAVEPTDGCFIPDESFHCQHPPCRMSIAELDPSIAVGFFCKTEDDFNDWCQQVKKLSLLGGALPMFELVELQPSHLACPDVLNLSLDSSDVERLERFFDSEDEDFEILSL
MEKK2 WT-MEK5 = modulators of MEK5 binding to wildtype MEKK2, primary screen, biochemical, multiplex bead flow cytometry, Alexa488-MEK5 | Alexa488-MEK5 binding to MEKK2 WT; actives lie on both sides | 1.1% of 290,000 active | binding response (% of control), % at 10 µM | Mitogen-activated protein kinase kinase kinase 2 (Homo sapiens), Q9Y2U5 | AID 1531, 2009; in the data active means binding response below about 67% or above about 130%
UBC13 inh = UBC13 polyubiquitin chain formation inhibitors, primary screen, biochemical, TR-FRET, uHTS; Ubiquitin-conjugating enzyme E2 N (Homo sapiens), P61088; 0.47% of 330,000 active; inhibition, % at 20 µM; in the data active means inhibition above about 45%, passing the limit was not always enough
Target sequence (P61088 whole entry, looked up): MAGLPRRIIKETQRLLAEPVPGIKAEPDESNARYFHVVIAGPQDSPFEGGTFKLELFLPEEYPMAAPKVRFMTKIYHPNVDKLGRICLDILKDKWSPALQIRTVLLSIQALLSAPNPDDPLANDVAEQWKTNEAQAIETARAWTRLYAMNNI
MEKK2mut PB1 HTS = MEK5 binding signal on mutant MEKK2 PB1, primary screen, biochemical, multiplex bead flow cytometry, Alexa488-MEK5. Alexa488-MEK5 binding to MEKK2 mutant. percent response, % at 10 µM. 0.35% of 290,000 active. AID 1530, 2009; in the data active means percent response above about 24%, passing the limit was not always enough
MEKK2wt confirm = modulators of MEK5 binding to wildtype MEKK2, confirmation, biochemical, single concentration, multiplex bead flow cytometry. 2.4% of 5,900 active. binding response (% of control), % at 10 µM. AID 1892, 2009. shares compounds with MEKK3 PB1 HTS. Alexa488-MEK5 binding to MEKK2 WT; actives lie on both sides; in the data active means binding response below about 16% or above about 210%; inactive means in between
MEKK2mut-MEK5 = mutant MEKK2 PB1-MEK5 binding signal retest – biochemical, single concentration, multiplex bead flow cytometry, confirmation; Alexa488-MEK5 binding to MEKK2 mutant; percent response, % at 10 µM; shares compounds with MEKK3 PB1 HTS; 2% of 5,900 active; in the data active means percent response mostly above about 71%, no sharp cut-off; inactive means mostly below about 38%;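 further: higher means compound restores mutant binding toward wildtype level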
MEKK3-MEK5 inh = MEKK3 wild-type PB1 binding to MEK5, inhibitors, confirmation, biochemical, bead multiplex flow cytometry, single concentration, wildtype. shares compounds with MEKK3 PB1 HTS. Alexa488-MEK5 binding to MEKK3; active compounds read low. binding response (% of control), % at 10 µM. 1.8% of 5,900 active;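 active means binding response below 72% of control, or above a set upper limit, though filed actives all read lower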;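 further: 100% = DMSO only wells and 0% = binding blocked by excess unlabeled MEK5; lower values mean stronger disruption of MEK5 binding to MEKK3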
Active calls of the source: *; nt = no result given; [ ] = dose if it differs, or a comment. Shown are actives, neighbours in structure and some others; about 3.1% of the full set was active somewhere.

SMILES	MEKK3 PB1 HTS	PREPL inh	ATG4B inh	MEKK2 WT-MEK5	UBC13 inh	MEKK2mut PB1 HTS	MEKK2wt confirm	MEKK2mut-MEK5	MEKK3-MEK5 inh
COC(=O)CCNC(=O)c1nn(Cc2ccccc2)c(=O)c2ccccc12	100	-9	-4	96	9	3	nt	nt	nt
Cc1cccc(-c2nc(CSc3nc4c(c(=O)[nH]3)CCC4)c(C)o2)c1	113	4	0	101	-9	-3	nt	nt	nt
N#CC1=C(N)OC2=C(C(=O)CCC2)[C@]12C(=O)N(CC(N)=O)c1ccccc12	0.0*[inhibitor]	-6	-4	-1.0*[inhibitor]	7	-21	104	1	97
CC(C(=O)NC1CCCC1)N1CCN(Cc2ccccc2)CC1 (stereo unspecified)	140*	7	-3	122	4	1	108	5	105
Cc1noc(/C=C/c2cccs2)c1S(=O)(=O)N1CCC(C(=O)NCCCN2CCCC(C)C2)CC1 (stereo unspecified)	109	17	-8	152*	17	33	146	34	108
O=C(OCc1nc2ccccc2s1)c1ccc(Br)o1	144*	-10	1	134	0	6	104	-1	101
C=CCn1c(=S)[nH]c2cc(C(=O)Nc3ccc(F)cc3)ccc2c1=O	99	4	-5	99	-1	0	nt	nt	nt
COc1cc(SC)ccc1C(=O)N1CCCCCC1	125*	20	-2	126	-12	5	118	13	108
COc1cc(/C=C/C(=O)OCC(=O)N2CCCC2)cc(OC)c1OC	nt	3	-4	nt	8	nt	nt	nt	nt
COc1ccc(/C=C/C(=O)OCC(=O)NC2CCCC2)cc1	nt	16	1	nt	-18	nt	nt	nt	nt
CSc1cccc(NC(=O)C2CCN(C(=O)c3ccccc3C)CC2)c1	151*	-3	1	108	9	1	96	-12	96
CS(=O)(=O)N(CC(=O)NCc1ccccc1)C1CCCCC1	103	2	-8	105	3	3	nt	nt	nt
O=C1COc2ccc(C(=O)CSc3nc4ccccc4c(=O)n3-c3ccc(Cl)c(Cl)c3)cc2N1	136*	5	3	113	22	0	37	-26	72
COc1ccc(N2CCN(S(=O)(=O)c3cc4c(cc3C)N(C(C)=O)CCO4)CC2)cc1	101	-1	-21	97	4	-2	nt	nt	nt
CCOC(=O)c1ccc(NC(=O)CN2C(=O)C(CC)SC(CC)C2=O)cc1 (stereo unspecified)	148*	-15	-5	109	-5	1	103	2	99
Cc1cccc(NC(=O)CCCC(=O)OC(C)C(=O)c2ccccc2)c1 (stereo unspecified)	99	-2	-9	97	8	-1	nt	nt	nt
Cc1ccccc1OCCC(=O)OCC(=O)NC1CCCCC1	nt	3	2	nt	-1	nt	nt	nt	nt
C=CCN(c1ccccc1OC)S(=O)(=O)c1cccc(C(=O)OCC(=O)c2c[nH]c3ccccc23)c1	138*	-20	6	119	6	0	115	0	103
Cc1ccccc1NC(=O)Cc1nc(COC(=O)Cc2c(F)cccc2Cl)cs1	nt	-3	20	nt	12	nt	nt	nt	nt
CCN1CCN(c2ccc(S(=O)(=O)N3CCOCC3)cc2N)CC1	nt	23	5	nt	-1	nt	nt	nt	nt
COc1ccc(C(N)CCc2ccco2)cc1 (stereo unspecified)	113	32	12	132	7	27*	119	15	98
COC(=O)c1cn(NC(=O)Cn2nc([N+](=O)[O-])c(Br)c2C)c(=O)c2ccccc12	96	0	-2	100	-15	1	nt	nt	nt
Cc1ccc(C(=O)CSc2nnc(-c3ccccc3)o2)cc1	1.0*[inhibitor]	-6	-1	-2.0*[inhibitor]	-2	-2	99	0	103
O=C(NCc1cccs1)N[C@@H](Cc1ccccc1)C(=O)O	1.0*[inhibitor]	1	-3	-2.0*[inhibitor]	4	-26	90	-3	86
Cn1c(=O)c2[nH]c(Cc3ccsc3)nc2n(C)c1=O	nt	nt	2	nt	nt	nt	nt	nt	nt
SMILES	MEKK3 PB1 HTS	PREPL inh	ATG4B inh	MEKK2 WT-MEK5	UBC13 inh	MEKK2mut PB1 HTS	MEKK2wt confirm	MEKK2mut-MEK5	MEKK3-MEK5 inh
Cc1cc(N2CCC(N(C)C3CCCC3)CC2)nc2cc(O)ccc12	110	0	-3	142*	19	24*	116	34	108
COc1ccc(NC(=O)N(Cc2cc3cc(C)ccc3[nH]c2=O)CC2CCCO2)cc1 (stereo unspecified)	130*	-2	-6	119	7	30	-4.0*[inhibitor]	-2	86
COc1ccccc1NC(=O)c1cnc(SCC(=O)NCCc2ccccc2)n(C)c1=O	nt	2	-4	nt	21	nt	nt	nt	nt
COC(=O)c1cc(OC)c(OC)cc1NC(=O)Cc1cccs1	5.0*[inhibitor]	2	-7	7.0*[inhibitor]	4	-46	99	-3	98
COc1ccc(-n2nc(C(=O)NCC(=O)NCCCN3CC(C)CC(C)C3)c3ccccc3c2=O)cc1 (stereo unspecified)	101	0	-3	106	0	-1	nt	nt	nt
CCN(CC)S(=O)(=O)c1ccc(NS(=O)(=O)c2ccc(O)c([N+](=O)[O-])c2)cc1	144*	11	27	109	3	0	98	-4	99
O=C(O)C(=O)Nc1ccc(NC(=O)C(c2ccccc2)c2ccccc2)cc1	2.0*[inhibitor]	nt	0	3.0*[inhibitor]	-2	-51	99	4	103
COc1ccc(-c2cc(-c3nnc(COC(=O)CC4CCCC4)o3)c3ccccc3n2)cc1OC	135*	-3	-9	93	10	0	95	-9	99
CC(C)(C)NC(=O)CN(Cc1cccs1)C(=O)CNS(=O)(=O)c1ccc(F)cc1	94	7	1	84	-7	-13	nt	nt	nt

Compound activity: PubChem BioAssay, several laboratories
